From PubChem BioAssay
DT40 TDP1 CPT = qHTS for Inhibitors of human tyrosyl-DNA phosphodiesterase 1 (TDP1): qHTS in cells in presence of CPT. chicken DT40 Tdp1-/-;hTDP1 cells + 20 nM CPT, ATP luminescence, 48 h. Potency, µM (titrated, usually from 46.2 µM), most hits filed as inhibitors. 420,000 compounds, 12% hits; note: nearly all actives have a fitted effect of over 55% in size
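Cell growth measured by CellTiter-Glo luminescence after a minimum 48 h, 37 C compound exposure with 20 nM CPT in Tdp1-knockout DT40 cells stably expressing hTDP1, seeded 400/well; qHTS titration format.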
TDP1 block = qHTS Assay for Inhibitors of Tyrosyl-DNA Phosphodiesterase (TDP1); Tyrosyl-DNA phosphodiesterase 1 (Homo sapiens), Q9NUW8; recombinant TDP1, AlphaScreen DNA substrate cleavage; Potency, µM (titrated, usually from 130 µM), actives largely listed as inhibitors; 350,000 compounds, 0.28% hits; note: nearly all actives have a fitted effect of over 40% in size
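Compounds were preincubated with Tdp1 (1 nM final) for 15 min at room temperature before substrate (15 nM final) started a 5 min reaction; beads (10 ug/ml final) were then added for 10 min before AlphaScreen detection.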
Six1-Eya2 blk = qHTS Assay for Inhibitors of the Six1/Eya2 Interaction; Homeobox protein SIX1 (Homo sapiens) + Protein phosphatase EYA2 (Homo sapiens), …; AlphaScreen GST-Six1/His-Eya2 binding, biochemical; hits give low values; activity change, % (concentration not given with the values); 360,000 compounds, 0.56% hits; AID 651725, 2012; in the data active = activity change below about -65%; inconclusive = mostly about -30% to -63%
Target sequence (O00167 whole entry, looked up): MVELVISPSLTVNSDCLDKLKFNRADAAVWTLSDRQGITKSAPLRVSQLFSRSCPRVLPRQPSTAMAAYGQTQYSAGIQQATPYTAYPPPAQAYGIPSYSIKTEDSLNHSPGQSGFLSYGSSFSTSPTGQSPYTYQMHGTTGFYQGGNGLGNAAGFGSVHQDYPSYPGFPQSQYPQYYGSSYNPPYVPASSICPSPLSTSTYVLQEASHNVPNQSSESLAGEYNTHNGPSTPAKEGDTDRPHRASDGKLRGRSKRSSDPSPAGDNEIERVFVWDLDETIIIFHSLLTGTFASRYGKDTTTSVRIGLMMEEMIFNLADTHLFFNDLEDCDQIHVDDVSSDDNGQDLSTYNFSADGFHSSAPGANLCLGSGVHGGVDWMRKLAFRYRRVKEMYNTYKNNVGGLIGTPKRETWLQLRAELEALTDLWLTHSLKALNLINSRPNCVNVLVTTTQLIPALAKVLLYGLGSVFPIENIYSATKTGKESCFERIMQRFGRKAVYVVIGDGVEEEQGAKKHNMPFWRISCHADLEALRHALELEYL
Target sequence (Q15475 whole entry, looked up): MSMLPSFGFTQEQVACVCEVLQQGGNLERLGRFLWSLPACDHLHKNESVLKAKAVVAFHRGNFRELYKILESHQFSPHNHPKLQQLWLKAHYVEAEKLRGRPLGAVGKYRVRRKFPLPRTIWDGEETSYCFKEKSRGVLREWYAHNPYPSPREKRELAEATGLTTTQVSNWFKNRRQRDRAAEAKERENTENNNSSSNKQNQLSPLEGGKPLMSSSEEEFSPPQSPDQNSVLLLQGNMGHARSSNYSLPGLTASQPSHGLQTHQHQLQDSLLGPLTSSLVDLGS
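AlphaScreen luminescence read after one hour at 37 °C in darkness. Pin-transferred compounds met GST-Six1 and His-Eya2 protein (5X stock 250 nM/500 nM) plus glutathione donor and Ni-chelate acceptor beads (5X, 50 ug/mL).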
IL1B secr inh = qHTS for Inhibitors of Inflammasome Signaling: IL-1-beta AlphaLISA Primary Screen; 360,000 compounds, 4.7% hits; activity change, % at 57.5 µM; AID 743279, 2014; THP-1 LPS/ATP IL-1B secretion, AlphaLISA, 16 h; hits give low values; in the data active = activity change below about -50%; inconclusive = mostly about -30% to -49%
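THP-1 cells pretreated 1 hr with compounds (up to 57.5 uM final), then stimulated with LPS (250 ng/mL final) plus ATP (1.25 mM final); secreted IL-1B measured by AlphaLISA after 16 hr, decreased signal indicating inhibition.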
CtBP-E1A inh = qHTS Assay for Inhibitors of the CtBP/E1A Interaction | activity change, % (no concentration beside the values) | CtBP / adenovirus E1A interaction (AlphaScreen) | AlphaScreen GST-E1A/His-CtBP binding, 1536-well; hits give low values | 340,000 compounds, 0.49% hits | AID 651724, 2012; in the data active = activity change below about -65%; inconclusive = mostly about -30% to -63%
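GST-E1A and His-tagged CtBP (125 nM each as 5X stock) were preincubated with pin-transferred compound for 2 h at 37 °C in the dark, then glutathione donor and nickel acceptor beads were added for 1 h before AlphaScreen reading.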
TDP1 cell noCPT = qHTS for Inhibitors of human tyrosyl-DNA phosphodiesterase 1 (TDP1): qHTS in cells in absence of CPT | DT40 Tdp1-/- hTDP1 cells, no CPT, ATP luminescence, 48 h | Potency, µM (titrated, usually from 46.2 µM), actives largely listed as inhibitors | 420,000 compounds, 15% hits | AID 686978, 2013; note: nearly all actives have a fitted effect of over 55% in size
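Cells were dispensed at 400 per well, compounds added by pin tool, plates incubated ≥48 hr at 37 °C, then CellTiter-Glo added for 30 min at room temperature before luminescence reading. Line: DT40 Tdp1-/- complemented with hTDP1; camptothecin omitted.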
Numbers stand for hits; – = inactive; ? = inconclusive; · = no result given. Shown are actives, neighbours in structure and some others; about 18% of the full set was active somewhere. Unless noted, calls come from the whole dose curve; as a rule, active = well fitted curve in the direction sought with a large enough effect; inconclusive = small, poorly fitted or top-dose-only effect, or another doubt; inactive = no such curve, though single readings can be large; an effect the other way counts as inactive or inconclusive.

SMILES	DT40 TDP1 CPT	TDP1 block	Six1-Eya2 blk	IL1B secr inh	CtBP-E1A inh	TDP1 cell noCPT
Cc1cc(C)cc(NC(=O)CCCc2nc(-c3ccco3)no2)c1	–	–	·	·	·	–
Cc1ccc(-c2csc(Cc3nc(-c4ccc5c(c4)CCC(=O)N5)cs3)n2)cc1	?	–	–	–	–	?
COCCN(C(=O)CCl)C(C(=O)NC1CCCCC1)c1ccccc1C (configuration not stated)	2.91µM	–	–	-101.1	–	2.06µM
Cc1nnc2c(NC(C)C)nc3ccccc3n12	?	–	–	–	–	?
CC(=O)Nc1ccc(NC(=O)c2c(C)nn(-c3ccccc3)c2Cl)cc1C	–	–	–	–	–	–
Oc1ccc(Br)cc1-c1nc2cnccn2c1NC1CCCC1	?	–	–	-93	–	?
Cc1cccc(N2CCN(C(=O)CN3C(=O)CSc4c3c(C)nn4-c3ccccc3)CC2)c1C	?	–	·	·	·	?
Cc1cc(C)cc(-n2c(SCC(=O)Nc3ccccc3)nc3c(oc4ccccc43)c2=O)c1	15µM	–	·	·	·	?
O=c1[nH]c(SCc2cccc(Cl)c2)nc2c1CCC2	–	–	·	·	·	–
CN1/C(=C\C(=O)COC(=O)c2ccc(O)c(O)c2)C(C)(C)c2ccccc21	6.5µM	–	–	–	–	6.5µM
CC(C)(C)NC(=O)NCCc1ccccc1	–	–	–	–	–	–
COc1ccc(C(C)(O)c2nc(-c3ccc4ccccc4c3)cs2)cc1 (configuration not stated)	?	·	–	–	–	?
COC(=O)c1sc(S(=O)(=O)N2CCN(c3ccccc3F)CC2)c(C(=O)OC)c1C	15µM	–	–	–	–	?
CCOC(=O)c1nc(Nc2cccc(C)c2)c2ccccc2n1	23µM	–	–	–	–	12µM
COc1ccc(-c2nc3cnc(Oc4ccccc4)nc3n(C3CC3)c2=O)cc1	–	·	·	·	·	–
N#CCO/N=C/C(=O)Nc1ccc(F)cc1F	–	–	–	–	–	–
CCC(C)Nc1nc(N)c([N+](=O)[O-])c(Nc2cc(OC)ccc2OC)n1 (configuration not stated)	?	–	?	?	?	?
Cc1ccc2sc(N(Cc3cccnc3)C(=O)CCOc3ccccc3)nc2c1C	23µM	–	·	·	·	18µM
CCOc1ccccc1NC(=O)CN1C(=O)COc2ccc(S(=O)(=O)N3CCCCCC3)cc21	?	–	·	·	·	21µM
Cc1ccc(CSCC(=O)N2CCN(c3ccccc3)CC2)cc1	?	–	–	–	–	?
O=C(CCc1ccccc1)NCc1ccc2c(c1)CCN2C(=O)c1ccc(Cl)cc1	–	–	·	·	·	–
CC(=O)C1=CCC(c2ccccc2F)N(S(=O)(=O)c2ccc(C)cc2)C1 (configuration not stated)	?	·	–	?	–	?
Cc1nc(N2CCN(S(=O)(=O)c3ccc(Br)cc3)CC2)c2c(C)c(C)sc2n1	21µM	–	–	–	–	?
CC(C)=CCC/C(C)=C/CNC(=O)C[C@H]1C[C@H](C(=O)N2CCOCC2)[C@@]2(CCC3CCCC3)c3[nH]c4cc(CCC(=O)N(C)C)ccc4c3CCN2C1=O	5.8µM	–	–	?	–	6.5µM
CCCN(C(=O)c1cc2c(=O)n(CC)c3ccccc3c2s1)c1ccccc1F	8.2µM	–	·	·	·	6.5µM
CCOC(=O)CN1C(=O)S/C(=C\c2ccc(-c3cccc(C(=O)O)c3C)o2)C1=O	–	·	–	–	–	–
CC(=O)Nc1ccc2c(COC(=O)CC3Sc4ccccc4NC3=O)cc(=O)oc2c1 (configuration not stated)	–	20µM	–	–	–	?
CC(C)COc1cccc(C(=O)N(CC(=O)Nc2ccccc2C(F)(F)F)Cc2ccco2)c1	?	–	–	–	–	18µM
O=C(O)C1Nc2ccc(Br)cc2C2C=CCC12 (configuration not stated)	–	·	–	–	·	–
COC(=O)C1CCC(=O)N1C(c1ccc(OC)cc1)c1cc(OC)c(OC)c(OC)c1 (configuration not stated)	1.46µM	·	–	–	–	1.3µM
